Bioassay records from PubChem BioAssay.
FBPA Giardia inh: Giardia lamblia aldolase inhibition. A8B2U2. purified Giardia FBPA. Potency, µM (series often up to 59.6 µM), hits mostly inhibitors. 290,000 compounds, 0.71% hits. AID 2451; note: nearly all actives have a fitted effect of over 55% in size
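Giardia FBPA (40 nM reagent) was preincubated 10 min at RT with compound (up to 57.5 uM final), then substrate plus GAPDH/TPI/NAD/arsenate coupling system with diaphorase/resazurin was added; resorufin fluorescence (525/598 nm) was read after 20 min.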
TbPYK inhibitor: blocks Trypanosoma brucei pyruvate kinase; AID 624173; TbPYK enzyme, Kinase-Glo Plus ATP luminescence, 45 min; 410,000 compounds, 0.12% hits; Potency, µM (doses to about 76.8 µM), actives largely listed as inhibitors; note: nearly all actives have a fitted effect of over 50% in size
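Luminescence from Kinase-Glo Plus, added after a 45-minute room-temperature reaction, served as the end-point read-out. The enzyme and substrate were preincubated with compound before ADP (130 uM final) initiated turnover. Concentration-effect curves came from normalized qHTS data.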
LmPK inhibitor: inhibitors of Leishmania mexicana pyruvate kinase; purified LmPK, Kinase-Glo ATP luminescence, 1 h; 290,000 compounds, 0.37% hits; Q27686; AID 1721; Potency, µM (top dose mostly 57.5 µM), actives largely listed as inhibitors
Target sequence (Q27686 whole entry, looked up): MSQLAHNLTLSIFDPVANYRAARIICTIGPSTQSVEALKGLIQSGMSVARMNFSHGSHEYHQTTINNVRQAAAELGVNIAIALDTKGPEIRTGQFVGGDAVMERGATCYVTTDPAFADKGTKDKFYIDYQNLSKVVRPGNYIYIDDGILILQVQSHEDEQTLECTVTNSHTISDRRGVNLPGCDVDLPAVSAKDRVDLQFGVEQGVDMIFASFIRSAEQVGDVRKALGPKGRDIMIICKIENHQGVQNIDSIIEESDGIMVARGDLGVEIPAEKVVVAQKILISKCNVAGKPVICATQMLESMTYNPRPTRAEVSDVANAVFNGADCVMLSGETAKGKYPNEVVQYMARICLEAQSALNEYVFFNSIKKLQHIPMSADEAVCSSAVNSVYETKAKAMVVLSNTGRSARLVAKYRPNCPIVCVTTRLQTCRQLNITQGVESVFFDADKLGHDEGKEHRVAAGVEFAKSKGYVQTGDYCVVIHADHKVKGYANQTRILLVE
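0.1 nM LmPK, 0.5 mM PEP, 0.1 mM ADP; 50 mM imidazole pH 7.2, 7 mM MgCl2, 50 mM KCl; 1 h RT. Kinase-Glo luminescence readout, normalized to no-enzyme (full inhibition) and uninhibited wells.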
RE007 growth inh: less growth of the S. pombe RE007 Vpr strain; S. pombe RE007 Vpr strain, BacTiter-Glo ATP luminescence, 24 h; Potency, µM (series often up to 92.2 µM), actives largely listed as inhibitors; 360,000 compounds, 0.21% hits; AID 651644; active = well fitted falling curve with a large enough effect; inconclusive = small, poorly fitted or top-dose-only effect; inactive = no such curve, though single readings can be large or run the other way; note: nearly all actives have a fitted effect of over 50% in size
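Fission yeast strain RE007, carrying one chromosomally integrated HIV-1 vpr copy, was seeded at OD 0.01 in PMG+AL medium with 23 nL pinned compound. After 24 h at 30 °C and 99% humidity, viability was read by BacTiter-Glo luminescence.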
Numbers stand for hits; i = inactive; ? = inconclusive; nt = no result shown; [ ] = remark or other dose. Compounds with a hit are over-represented: about 0.95% of the library has one in this group of screens. Unless noted, calls come from the whole dose curve; as a rule, active = well fitted curve in the direction sought with a large enough effect; inconclusive = small, poorly fitted or top-dose-only effect, or another doubt; inactive = no such curve, though single readings can be large; an effect the other way counts as inactive or inconclusive.

SMILES | FBPA Giardia inh | TbPYK inhibitor | LmPK inhibitor | RE007 growth inh
c1ccc(SSc2ccccn2)nc1 | nt | ? | nt | 44.7µM
Cn1c(=O)c2c(nc(CO)n2C)n(C)c1=O | i | i | i | i
Cc1ccc(OCc2n[nH]c(=S)n2C2CCCCC2)cc1 | i | ? | 8.91µM | i
CC1=C(c2cccc(Cl)c2)S(=O)(=O)NC1=NCc1ccccc1C | nt | i | nt | nt
COc1ccc(S(=O)(=O)Nc2cc(Sc3ncn[nH]3)c(O)c3ccccc23)cc1 | 0.56µM | nt | 3.2µM | 32µM
COC(=O)N1C2CC(=O)O[C@@H]3c4cc5c(cc4[C@]1(C)[C@@]3(Br)c1ccccc12)OCO5 | i[12.9 µM] | nt | i[11.5 µM] | nt
CCn1c(CSc2nnc3ccccn23)nc2cc(C(=O)O)ccc21 | i | i | i | i
Cc1ccc(C(=O)O/N=C(\N)c2ccccn2)c(C)c1 | nt | ? | 6.3µM | 35µM
CC(/C=N/n1c(-c2cc(C)[nH]n2)n[nH]c1=S)=C\c1ccccc1 | i | 5µM | i | i
NCCCC[C@H](NC(=O)[C@H](Cc1c[nH]c2ccccc12)NC(=O)[C@H](CC(=O)O)NC(=O)[C@H](Cc1cnc[nH]1)NC(=O)[C@H](CO)NC(=O)[C@H](Cc1c[nH]c2ccccc12)NC(=O)[C@H](Cc1cnc[nH]1)NC(=O)[C@@H]1CCC(=O)N1)C(=O)N1CCC[C@H]1C(=O)NCC(N)=O | i | nt | nt | nt
Cc1ccc(Cl)cc1NC1=C/C(=N\S(=O)(=O)c2cccs2)c2ccccc2C1=O | 0.281µM | i | ? | i
COc1ccc(-c2nc3cnc(Oc4cccc(Cl)c4)nc3n(C3CC3)c2=O)cc1 | i | nt | nt | nt
O=C(CSc1nnc(-c2ccco2)c(-c2ccco2)n1)Nc1ccccc1 | ? | ? | i | i
CCOC(=O)c1cc(CC)sc1/N=C/C1C(=O)NC(=S)NC1=O | 18µM | i | i[11.5 µM] | i
CC(C)C(Cl)=NOC(=O)Nc1ccc(F)cc1 | nt | i | nt | 10µM
COc1ccc(NC(=O)/C(Cl)=C(/Cl)S(=O)Cc2ccccc2)cn1 (stereo unspecified) | i | i | i | 45µM
O=C(/C=C\Nc1ccc2c(c1)OCO2)c1ccccn1 | i | i | 3.55µM | i
CN(C)c1ccc(N=Cc2ccco2)cc1 | 2.81µM | i | ? | ?
COc1cc2c(cc1OC)-c1n[nH]c(=S)n1C(C)(C)C2 | i | ? | 18µM | i
NC(=O)c1ccc(-c2nc(-c3ccc4c(c3)OCCO4)c(-c3ccccn3)[nH]2)cc1 | nt | i | nt | nt
O=C(O)c1cccc(N2C(=O)C=CC2=O)c1 | nt | ? | nt | i
C/C(=N\NC(=O)c1n[nH]c2c1CCC2)c1ccco1 | i | ? | 16µM | i
CCOc1ccc2nc(N(Cc3cccnc3)C(=O)c3ccco3)sc2c1 | nt | i | nt | nt
CCOc1ccc(-n2c(CCc3ccccc3)n[nH]c2=S)cc1 | i | 3.16µM | ? | i
Oc1ccc(CCc2n[nH]c(=S)n2-c2ccc(F)cc2)cc1 | i | ? | 7.94µM | i
SMILES | FBPA Giardia inh | TbPYK inhibitor | LmPK inhibitor | RE007 growth inh
Cc1ccsc1C=Nc1ccc(O)cc1 | 5.6µM | i | i | i
CN(C(=O)CSc1nc2ccc(NC(=O)c3ccco3)cc2s1)c1ccccc1 | nt | i | nt | nt
O=C(c1ccccc1Br)N(Cc1ccco1)Cc1ccco1 | nt | i | nt | nt
Cc1cc(NCc2ccccn2)n2ncc(-c3ccc(Cl)cc3)c2n1 | i | i | i | 28µM
C#CCCCO/N=C1/[C@H]2O[C@@H]2[C@@H](O)[C@H]2[C@H]1CCn1c(=O)n(Cc3cc4c(cc3Cl)OCO4)c(=O)n12 | i[12.9 µM] | nt | nt | nt
CC(C)N1[N]C(=C2C=c3cc(O)ccc3=N2)c2c(N)ncnc21 | nt | i | nt | nt
CC12CCC(=O)CC1CCC1C2CCC2(C)C1CCC2(C)O (stereo unspecified) | nt | i | nt | nt
O=C1c2cccc3cccc(c23)C(=O)C1(O)O | nt | 7.1µM | nt | i
O=C(COC(=O)CCC(=O)c1ccc(F)cc1)Nc1ccccc1 | i | i | i | i
S=c1[nH]nc(COc2ccc(Cl)cc2)n1C1CCCCC1 | i | ? | ? | i
c1ccc(CNc2ncncc2-c2ccc3c(c2)OCO3)cc1 | i | nt | nt | nt
CO[C@H]1C[C@@H]2CC[C@@H](C)[C@@](O)(O2)C(=O)C(=O)N2CCCC[C@H]2C(=O)O[C@H]([C@H](C)C[C@@H]2CC[C@@H](OCCO)[C@H](OC)C2)CC(=O)[C@H](C)/C=C(\C)[C@@H](O)[C@@H](OC)C(=O)[C@H](C)C[C@H](C)/C=C/C=C/C=C/1C | nt | i | nt | nt
O=C1CC(N2CCN(c3ccccc3)CC2)C(=O)N1c1cccc(Br)c1 (stereo unspecified) | i | i | i | ?
Cc1ccccc1NC(=O)c1onc2c1CCCC2 | i | i | 13µM | 5µM
COc1ccc(CNc2ccncc2)c(OC)c1OC | nt | i | nt | i
CC(C)COC(=O)NCC12C=CC(O1)C1C(=O)N(c3ccc(Cl)cc3)C(=O)C12 (stereo unspecified) | i | i | i | 1.6µM
O=C(N/N=C1/C[C@@H](O)[C@@H](O)[C@@H]2[C@@H]3C(=O)N(C4CCCCC4)C(=O)[C@H]3CC[C@H]12)OCc1ccccc1 | i[12.9 µM] | nt | nt | nt
COC(=O)c1ccc(NC(=O)c2c(NCc3cccc(F)c3)sc3c2CCCC3)cc1 | nt | i | nt | nt
CSCCC(NC(=O)[C@H](Cc1c[nH]c2ccccc12)NC(=O)CNC(=O)[C@H](CCSC)NC(=O)[C@H](Cc1ccc(OS(=O)(=O)O)cc1)NC(=O)[C@@H](N)CC(=O)O)C(=O)N[C@@H](CC(=O)O)C(=O)N[C@@H](Cc1ccccc1)C(N)=O (stereo partly specified) | nt | i | nt | nt
Cn1cccc1/C=C1\Cc2ccccc2C1=O | i | i | i | i
Cc1cccc(OCc2n[nH]c(=S)n2C2CCCCC2)c1 | i | 12.6µM | 17.8µM | i
CCN(CC)C(=O)[C@@H]1C=C2c3cccc4[nH]cc(c34)C[C@H]2N(C)C1 | nt | i | nt | nt
NC(=O)c1ccccc1N/C=C/C(=O)c1ccccc1 | i | nt | 7.94µM | i[3.69 µM]
c1csc(CNc2ccnc(-c3ccc4c(c3)OCO4)n2)c1 | i | nt | nt | nt
Cc1ccc(C(=O)ONc2ccc(N=O)cc2)cc1 | i | ? | 10µM | 5.62µM
SMILES | FBPA Giardia inh | TbPYK inhibitor | LmPK inhibitor | RE007 growth inh
Cc1ccc(N2C(=O)C3C4C=CC(CNC(=S)N5CCN(c6ccccn6)CC5)(O4)C3C2=O)cc1 (stereo unspecified) | i | i | i | 4µM
Cn1cccc1C(=O)OCc1csc(-c2ccccc2)n1 | i | i | 14.1µM | i
Cc1ccccc1Nc1nnc(SCC2CCCCO2)s1 (stereo unspecified) | i | i | ? | i
COc1ccc(C(=O)O/N=C(\N)c2ccccn2)cc1 | i | 10µM | 13µM | ?
CC/C=C(\C(=O)N[C@H]1C(=O)N2C(C(=O)OCOC(=O)C(C)(C)C)=C(COC(N)=O)CS[C@H]12)c1csc(N)n1 | nt | i | nt | nt
CC[C@H](C)[C@H]1O[C@]2(CC[C@@H]1C)C[C@@H]1C[C@@H](C/C=C(\C)[C@H](O[C@@H]3C[C@H](OC)[C@H](O[C@@H]4C[C@H](OC)[C@@H](O)[C@H](C)O4)[C@H](C)O3)[C@@H](C)/C=C/C=C3\CO[C@@H]4[C@H](O)C(C)=C[C@@H](C(=O)O1)[C@]34O)O2 | nt | i | nt | nt
COc1ccc(OCc2cccc(C(=O)O)c2)cc1 | i | i | 15.8µM | i
CCOc1cc(/C=N/N=C2/NC(=O)C(CC(=O)O)S2)ccc1OCc1ccccc1Cl (stereo unspecified) | i | i | 22µM | i
CC(NC(=O)/C(C#N)=C/c1ccc([N+](=O)[O-])o1)c1ccccc1 (stereo unspecified) | ? | i | i | 5µM
O=C(Nc1ccc(Cl)cc1)Nc1ccc(Cl)c(C(F)(F)F)c1 | nt | i | nt | nt
CN1/C(=C\C(=O)c2cccs2)Sc2ccccc21 | i | i | 11µM | i
Cc1cccn2cc(-c3ccc(F)cc3)nc12 | i | i | 16µM | ?
CC(C)(C)c1ccc(O)c(N=Cc2cc3c(cc2[N+](=O)[O-])OCO3)c1 | i | ? | 1.58µM | i
Cc1ccc(N/C=C/C(=O)c2cccs2)cc1 | i | i | 15.8µM | i
Cc1cccc(NC(=O)c2onc3c2CCCC3)n1 | i | ? | 13µM | 22µM
Cc1cccc(C)c1OCC(O)Cn1c2ccccc2c2ccccc21 (stereo unspecified) | i | i | i | 35µM
